This passage reports inhibition results from PubChem BioAssay AID778 (Sanford-Burnham Center for Chemical Genomics, 2007).

Out of some 96,000 compounds screened, about 20,000 (21%) were called active. The list is a sample of the results. Unmarked numbers belong to inactive results.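 The calls were made as follows: active = CYP2C19 inhibition above a set limit at 5 µM in the primary screen (cut at about 50% in these data); inactive = the rest.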

The target of the assay is Cytochrome P450 2C19 (Homo sapiens) (UniProt P33261). Kind of assay: blockers of cytochrome P450 2C19 activity – biochemical, luminescence, ADME assay, primary screen (AID 778).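 Also: plate controls were negative control wells for no effect and 2.5 mM tranylcypromine positive control for full effect.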 The settings on record: CYP2C19 Supersomes, luciferin-H EGE luminescence, 30 min; at 5 µM; hits give high values.
Sequence of Cytochrome P450 2C19 (Homo sapiens) (P33261 whole entry, looked up): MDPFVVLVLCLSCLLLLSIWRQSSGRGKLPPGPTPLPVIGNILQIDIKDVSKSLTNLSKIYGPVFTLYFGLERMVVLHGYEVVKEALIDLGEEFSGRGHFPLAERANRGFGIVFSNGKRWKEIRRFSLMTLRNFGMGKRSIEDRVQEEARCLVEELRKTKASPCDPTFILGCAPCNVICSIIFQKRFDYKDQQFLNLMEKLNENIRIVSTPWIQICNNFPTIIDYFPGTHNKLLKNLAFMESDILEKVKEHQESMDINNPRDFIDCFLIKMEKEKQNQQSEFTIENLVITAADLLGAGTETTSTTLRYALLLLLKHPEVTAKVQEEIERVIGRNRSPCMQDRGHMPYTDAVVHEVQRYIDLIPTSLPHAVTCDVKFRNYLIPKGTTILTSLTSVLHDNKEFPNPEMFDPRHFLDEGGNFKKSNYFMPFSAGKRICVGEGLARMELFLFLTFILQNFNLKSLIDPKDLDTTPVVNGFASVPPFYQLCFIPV
As for `CCc1nnc(NC(=O)c2cccs2)s1`, the inhibition (usually the relative decrease from the control value, in per cent) was 14.6%.

Take `Cn1c(CO)cnc1SCc1ccccc1`: the inhibition is 39.7%.

As for `Cc1cc2c(c(=O)n1Cc1ccco1)C(c1ccccc1)C(C#N)=C(N)O2` (stereo not drawn), the inhibition is 21.9%.

On to `Cc1nc2ccccc2cc1O`, for which the inhibition was 0.7%.

`C=C(C)COc1ccc(-c2n[nH]c(C)c2-c2ccccc2)c(O)c1`: the inhibition was 33.7%.

Regarding `Cc1cccc(N2CC(C)Cn3c2nc2c3c(=O)n(CC(=O)OCc3ccccc3)c(=O)n2C)c1` (stereo not drawn), the inhibition is 66.5% (active).

As for `Cc1nc2nc(COc3ccccc3)[nH]n2c(=O)c1C`, the inhibition was -11.1%.

Take `CCOc1ccc(CNC(=O)C2CC(=O)N(C3CCCC3)C2)cc1OC` (stereo not drawn): the inhibition was -8%.

With `CCOC(=O)c1cnc(SC)nc1Sc1ccc(Cl)cc1Cl`, the inhibition is 25.2%.

On to `Fc1ccc(Br)cc1/C=N/n1cnnc1`, for which the inhibition was 13.9%.

As to `COc1cccc(N(CC(=O)NC2CCCC2)C(=O)Cn2nnc(-c3ccc(C)cc3)n2)c1`, the inhibition was 28.4%.

Turning to `Nc1cc(OC(=O)c2ccccc2Br)nn1S(=O)(=O)c1ccccc1`, the inhibition is 12.4%.

As for `Oc1ccc(-c2csc(Nc3cccnc3)n2)cc1`, the inhibition is 78.4% (active).

In the case of `COCCOC(=O)C1=C(C)Nc2nc(C)nn2C1c1ccccc1` (stereo not drawn), the inhibition is 17.9%.

As to `CC(=O)c1ccc(OCCN2CCOCC2)cc1`, the inhibition was 2.4%.

As to `COc1ccc(C2C(C(C)=O)=C(O)C(=O)N2c2nccs2)cc1` (stereo not drawn), the inhibition was -17%.

Regarding `OC(C#CCN1CCOCC1)(c1ccccc1)C1CCCCC1` (stereo not drawn), the inhibition was 36.7%.

For `CCCOC(=O)Nc1ccccc1C(N)=O`, the inhibition is 5.8%.

On to `Cn1cnc([N+](=O)[O-])c1Sc1ccccc1`, for which the inhibition was 30.3%.

In the case of `COc1ccc(-n2c(SCC(=O)Nc3sc4c(c3C#N)CCCC4)nnc2-c2ccc(O)cc2)cc1`, the inhibition was 26.8%.

In the case of `CCCC(O)(c1ccc(OC)cc1)C(CN(C)C)c1ccccc1` (stereo not drawn), the inhibition was -13.2%.

As to `Cc1ccc(C(=O)NCC(=O)O)cc1S(=O)(=O)N1CCCCC1`, the inhibition is -12.8%.

As to `C=C(C)Cn1c(N2CCN(CC)CC2)nc2c1c(=O)[nH]c(=O)n2C`, the inhibition is -24.3%.

For the molecule `CCS(=O)(=O)Nc1cc(C(=O)OC)ccc1C(=O)OC`, the inhibition is 49.8%.

On to `CC(=O)Oc1ccc(C)cc1N1C(=O)c2ccc(C(=O)O)cc2C1=O`, for which the inhibition is -15.2%.

On to `CCN1CCN(C(=O)c2cc3cc4ccc(OC)cc4nc3s2)CC1`, for which the inhibition was -9.4%.

Regarding `COc1cc(/C=N/O)cc(Br)c1OCc1cccc(Cl)c1`, the inhibition was 4.4%.

`O=C(CN1CCN(c2ccccc2F)CC1)c1ccc2c(c1)OCO2`: the inhibition was 67.3% (active).

Consider `Cc1ccc(Oc2ccc3c(c2)C(=O)N(c2cccc4cccnc24)C3=O)cc1`, for which the inhibition was -1.5%.

With `Cn1c(C(=O)NCCN2CCc3ccccc3C2)cc2c(=O)[nH]c3ccccc3c21`, the inhibition is 14.8%.

For `COc1ccccc1NC(=O)COc1ccc(C(=O)OCC(=O)N(C(C)C)C(C)C)cc1OC`, the inhibition was 56.4% (active).

On to `CCOC(=O)c1ccc(N2C(=O)CC(N3CC(C)OC(C)C3)C2=O)cc1` (stereo not drawn), for which the inhibition is 6.8%.

For the molecule `Cc1c(CCO)c(=O)n(-c2ccccc2)n1S(=O)(=O)c1ccc(F)cc1`, the inhibition was 78.5% (active).

With `COc1ccc(N2CCN(CCNC(=O)CCN3C(=O)COc4ccccc43)CC2)cc1`, the inhibition is 6.4%.

As to `CCCC(=O)Nc1ccc(C(=O)NCCCn2ccnc2)cc1`, the inhibition was 52.2% (active).

As to `Cc1cccc(C(=O)N2CCCN(C(=O)c3cccc(C)c3)CC2)c1`, the inhibition was 90.5% (active).

Take `COc1ccc(S(=O)(=O)N2CCN(C(=O)c3cccs3)CC2)cc1OC`: the inhibition was 43.6%.

In the case of `CC(Oc1ccc2ccccc2c1)C(=O)NNC(=S)NC(=O)c1ccco1` (stereo not drawn), the inhibition is 56.8% (active).

For `Cn1c2c(c(=O)n(C)c1=O)[C@@H]1c3c(ccc4ccccc34)OC[C@@H]1CO2`, the inhibition is 33.8%.

Take `Oc1ccc(-c2onc3ccc(Cl)cc23)cc1`: the inhibition was 19%.

Consider `O=C(COc1cccc(-n2cnnn2)c1)NCCC1=CCCCC1`, for which the inhibition was 89.3% (active).

For `CCOC(=O)C1CCN(C(=O)COc2cc(C)c(Br)c(C)c2)CC1`, the inhibition is 86.3% (active).

Consider `COc1ccccc1OCc1nc2ccccc2s1`, for which the inhibition is 97.6% (active).

Turning to `CCOC(=O)c1ccc(NC(=O)Cn2nnc(-c3ccc(C)cc3)n2)cc1`, the inhibition was 8.5%.

As for `O=C1C=C(NCCNc2c(F)c(F)c(CO)c(F)c2F)CCC1`, the inhibition was 4.9%.

On to `Cc1nn(C)cc1C(=O)NNC(=S)Nc1ccc(Cl)cc1`, for which the inhibition is 8.5%.

`Cc1cccc(N(CC(=O)N=Nc2c(O)[nH]c3ccccc23)S(C)(=O)=O)c1C`: the inhibition was 33.6%.

Turning to `O=C(COC(=O)CCc1c[nH]c(=O)[nH]1)Nc1ccccc1Cl`, the inhibition was -10%.

Turning to `Cc1ccc(S(=O)(=O)N(C)C2(C)CCS(=O)(=O)C2)cc1` (stereo not drawn), the inhibition is 18.3%.

For the molecule `Cc1ccc(Nc2nc(C)cc(C)c2C(N)=O)cc1`, the inhibition was 7.6%.

Consider `CCCS(=O)(=O)N1CCCC(C(=O)NCc2ccco2)C1` (stereo not drawn), for which the inhibition is -10.8%.

In the case of `Cc1ccc(-c2nc3ccccc3[nH]2)cc1N`, the inhibition is 47%.

With `O=C(CN1CCN(C2CCCCC2)CC1)Nc1ccccc1N1CCCCC1`, the inhibition is 1.2%.

On to `CN(C)c1nc(N)nc(CSc2nnnn2-c2cccc3ccccc23)n1`, for which the inhibition was 24.3%.

Turning to `CC1CCCC(C)N1C(=O)CN1CCN(c2nc(-c3ccc(F)cc3)cs2)CC1` (stereo not drawn), the inhibition was 7.4%.

For `Cc1cc(C(F)(F)F)nn1CC(=O)N1CCCC1`, the inhibition is -1.5%.

On to `CCOC(=O)C1(Cc2ccc(O)cc2)NC(c2ccccc2F)C2C(=O)N(C)C(=O)C21` (stereo not drawn), for which the inhibition is -4.2%.

For `CC(=O)c1cccc(S(=O)(=O)N2CCC(n3nnc4cc(F)ccc43)CC2)c1`, the inhibition is 43.1%.

Turning to `N#Cc1c2c(c(N3CCN(CCO)CC3)n3c1nc1ccccc13)CCCC2`, the inhibition is 34.5%.

For the molecule `CCOC(=O)N1CCN(C(=O)c2cc3c(-c4ccc(Cl)cc4)nn(C)c3s2)CC1`, the inhibition was 9.1%.

Regarding `CCc1c(C)nc2ncnn2c1N1CCC(C(=O)NCc2ccc3c(c2)OCO3)CC1`, the inhibition was 17.6%.

On to `CCOC(=O)c1c(NC(=O)c2ccc(N3CCOCC3)c([N+](=O)[O-])c2)sc(C)c1C`, for which the inhibition was 2.9%.

In the case of `CC(C)(C)n1c(=O)[nH]c2c(c1=O)CCC2`, the inhibition was -16.7%.
